# Key:
# Assay in all cases: DAPPL (digital affinity profiling via proximity ligation, sequencing); 10 mM Tris-HCl pH 7.5, 50 mM NaCl, 1 mM DTT, 4% glycerol, room temperature, 30 min; GST-TFs on glutathione beads, 16-mer random dsDNA library, 0.1% formaldehyde crosslink after washing; high values mean tight binding
# FLI1 = target: T1, FLI1 (Homo sapiens, UniProt Q01543 1-452); conditions: protein: recombinant; tags: N-terminal GST; dsDNA, one strand shown
# T1 sequence: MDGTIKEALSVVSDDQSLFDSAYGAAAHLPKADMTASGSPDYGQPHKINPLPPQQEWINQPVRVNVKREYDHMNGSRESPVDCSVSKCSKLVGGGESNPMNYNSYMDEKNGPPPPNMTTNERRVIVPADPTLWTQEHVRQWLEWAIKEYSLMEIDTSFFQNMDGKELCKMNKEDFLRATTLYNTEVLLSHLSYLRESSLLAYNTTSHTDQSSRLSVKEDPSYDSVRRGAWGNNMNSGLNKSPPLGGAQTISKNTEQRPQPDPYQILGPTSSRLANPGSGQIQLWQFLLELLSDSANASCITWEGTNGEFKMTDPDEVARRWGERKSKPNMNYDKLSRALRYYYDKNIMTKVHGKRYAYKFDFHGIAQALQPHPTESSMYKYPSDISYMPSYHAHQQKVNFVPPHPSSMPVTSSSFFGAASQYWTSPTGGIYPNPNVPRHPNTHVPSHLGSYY
# How it was run: (§1)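 In yeast, human transcription factors were expressed with a GST fusion, then pulled down on glutathione beads and given DNA barcodes. Pooled with a tag-only sample, they were exposed to 200 nmole of a 16-mer random double-stranded DNA library (Tris/NaCl/DTT/glycerol buffer, room temperature, 30 min), washed, crosslinked with 0.1% formaldehyde, proximity-ligated using BsaI/T4 ligase for 1 h at 37 °C, PCR-amplified and read on an Illumina NextSeq500. Each hexamer's frequency of reads for a factor, divided by the matching frequency for the tag-only sample, gives the binding signal.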
# ELK1 = target: T2, ELK1 (Homo sapiens, UniProt P19419 1-428); conditions: protein: recombinant; tags: N-terminal GST; dsDNA, one strand shown
# T2 sequence: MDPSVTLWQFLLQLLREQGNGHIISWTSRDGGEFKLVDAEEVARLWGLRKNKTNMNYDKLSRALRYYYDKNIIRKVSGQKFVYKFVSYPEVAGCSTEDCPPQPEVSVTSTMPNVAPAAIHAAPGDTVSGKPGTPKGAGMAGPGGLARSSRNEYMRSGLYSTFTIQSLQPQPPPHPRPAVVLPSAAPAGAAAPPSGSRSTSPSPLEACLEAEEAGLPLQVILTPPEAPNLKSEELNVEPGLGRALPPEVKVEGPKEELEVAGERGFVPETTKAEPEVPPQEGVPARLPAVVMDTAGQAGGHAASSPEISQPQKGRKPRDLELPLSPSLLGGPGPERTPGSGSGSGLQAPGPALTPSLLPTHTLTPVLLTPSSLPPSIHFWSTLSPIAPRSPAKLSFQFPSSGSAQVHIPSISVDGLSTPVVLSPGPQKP
# How it was run: as §1
# GABPA = target: T3, GABPA (Homo sapiens, UniProt Q06546 1-454); conditions: protein: recombinant; tags: N-terminal GST; dsDNA, one strand shown
# T3 sequence: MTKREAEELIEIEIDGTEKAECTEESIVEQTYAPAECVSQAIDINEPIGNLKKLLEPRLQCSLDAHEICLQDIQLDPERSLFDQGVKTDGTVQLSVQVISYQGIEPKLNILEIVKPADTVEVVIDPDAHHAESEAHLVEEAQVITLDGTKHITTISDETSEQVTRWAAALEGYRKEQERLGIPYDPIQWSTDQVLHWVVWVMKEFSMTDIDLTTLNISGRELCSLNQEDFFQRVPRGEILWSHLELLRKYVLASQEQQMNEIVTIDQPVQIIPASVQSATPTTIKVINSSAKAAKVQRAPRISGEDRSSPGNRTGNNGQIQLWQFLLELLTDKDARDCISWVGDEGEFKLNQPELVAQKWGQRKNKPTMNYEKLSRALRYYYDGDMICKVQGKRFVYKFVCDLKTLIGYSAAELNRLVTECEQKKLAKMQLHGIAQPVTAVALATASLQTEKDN
# How it was run: as §1
# ERG = target: T4, ERG (Homo sapiens, UniProt P11308 1-479); conditions: protein: recombinant; tags: N-terminal GST; dsDNA, one strand shown
# T4 sequence: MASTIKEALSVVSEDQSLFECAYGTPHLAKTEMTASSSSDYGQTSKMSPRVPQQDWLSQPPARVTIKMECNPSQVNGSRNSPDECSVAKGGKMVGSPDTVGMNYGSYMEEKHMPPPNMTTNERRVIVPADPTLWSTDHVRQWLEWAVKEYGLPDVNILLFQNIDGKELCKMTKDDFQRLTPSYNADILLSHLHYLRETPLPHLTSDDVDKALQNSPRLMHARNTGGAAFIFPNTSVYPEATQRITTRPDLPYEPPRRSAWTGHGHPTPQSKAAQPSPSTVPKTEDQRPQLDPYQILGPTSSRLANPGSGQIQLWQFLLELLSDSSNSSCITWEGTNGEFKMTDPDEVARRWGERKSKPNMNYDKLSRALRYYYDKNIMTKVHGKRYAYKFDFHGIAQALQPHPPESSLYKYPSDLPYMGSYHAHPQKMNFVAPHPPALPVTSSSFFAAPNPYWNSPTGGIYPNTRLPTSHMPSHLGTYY
# How it was run: as §1
# ELF1 = ELF1 (Homo sapiens, UniProt P32519 1-619); conditions: protein: recombinant; tags: N-terminal GST; dsDNA, one strand shown
# How it was run: as §1
# EHF = target: T5, EHF (Homo sapiens, UniProt Q9NZC4 1-300); conditions: protein: recombinant; tags: N-terminal GST; dsDNA, one strand shown
# T5 sequence: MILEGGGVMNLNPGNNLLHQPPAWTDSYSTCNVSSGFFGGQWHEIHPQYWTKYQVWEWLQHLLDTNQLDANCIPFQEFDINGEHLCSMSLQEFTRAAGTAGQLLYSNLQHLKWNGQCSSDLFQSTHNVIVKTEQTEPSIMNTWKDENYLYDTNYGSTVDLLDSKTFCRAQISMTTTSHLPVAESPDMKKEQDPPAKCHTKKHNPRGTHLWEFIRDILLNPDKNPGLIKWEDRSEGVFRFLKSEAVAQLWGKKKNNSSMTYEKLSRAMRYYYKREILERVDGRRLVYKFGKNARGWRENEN
# How it was run: as §1
# SPI1 = SPI1 (Homo sapiens, UniProt P17947 1-270); conditions: protein: recombinant; tags: N-terminal GST; dsDNA, one strand shown
# How it was run: as §1
# SPIB = SPIB (Homo sapiens, UniProt Q01892 1-262); conditions: protein: recombinant; tags: N-terminal GST; dsDNA, one strand shown
# How it was run: as §1
# ELK3 = target: T6, ELK3 (Homo sapiens, UniProt P41970 1-407); conditions: protein: recombinant; tags: N-terminal GST; dsDNA, one strand shown
# T6 sequence: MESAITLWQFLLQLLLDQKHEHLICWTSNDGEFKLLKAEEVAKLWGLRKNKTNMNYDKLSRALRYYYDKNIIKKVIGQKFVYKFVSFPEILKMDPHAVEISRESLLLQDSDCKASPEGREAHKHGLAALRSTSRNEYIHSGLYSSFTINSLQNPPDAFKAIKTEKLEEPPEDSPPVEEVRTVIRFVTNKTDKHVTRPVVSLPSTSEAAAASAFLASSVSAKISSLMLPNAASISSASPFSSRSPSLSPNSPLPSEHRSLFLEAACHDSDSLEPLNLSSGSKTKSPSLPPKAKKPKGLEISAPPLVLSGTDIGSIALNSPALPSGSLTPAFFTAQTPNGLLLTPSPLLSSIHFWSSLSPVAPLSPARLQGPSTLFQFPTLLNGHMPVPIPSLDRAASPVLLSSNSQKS
# How it was run: as §1
# FEV = target: T7, FEV (Homo sapiens, UniProt Q99581 1-238); conditions: protein: recombinant; tags: N-terminal GST; dsDNA, one strand shown
# T7 sequence: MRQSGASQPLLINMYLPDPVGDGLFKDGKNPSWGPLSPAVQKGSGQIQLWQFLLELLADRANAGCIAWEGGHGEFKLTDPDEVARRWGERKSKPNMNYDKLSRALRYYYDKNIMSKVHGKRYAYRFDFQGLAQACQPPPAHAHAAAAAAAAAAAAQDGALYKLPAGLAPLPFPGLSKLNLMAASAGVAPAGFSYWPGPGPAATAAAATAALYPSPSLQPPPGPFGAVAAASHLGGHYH
# How it was run: as §1
# ETV5 = ETV5 (Homo sapiens, UniProt P41161 1-510); conditions: protein: recombinant; tags: N-terminal GST; dsDNA, one strand shown
# How it was run: as §1
# HSF1 = HSF1 (Homo sapiens, UniProt Q00613 1-529); conditions: protein: recombinant; tags: N-terminal GST; chain copies: 3; dsDNA, one strand shown
# How it was run: as §1
# SPIC = target: T8, SPIC (Homo sapiens, UniProt Q8N5J4 1-248); conditions: protein: recombinant; tags: N-terminal GST; dsDNA, one strand shown
# T8 sequence: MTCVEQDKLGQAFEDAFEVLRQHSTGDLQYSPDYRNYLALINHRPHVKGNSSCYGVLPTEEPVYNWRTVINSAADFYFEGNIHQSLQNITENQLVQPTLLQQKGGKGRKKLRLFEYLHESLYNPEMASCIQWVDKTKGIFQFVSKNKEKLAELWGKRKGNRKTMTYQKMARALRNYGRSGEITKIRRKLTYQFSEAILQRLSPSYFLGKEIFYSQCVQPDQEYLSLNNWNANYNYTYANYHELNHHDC
# How it was run: as §1
# ELF4 = ELF4 (Homo sapiens, UniProt Q99607 1-663); conditions: protein: recombinant; tags: N-terminal GST; dsDNA, one strand shown
# How it was run: as §1
# ELK4 = target: T9, ELK4 (Homo sapiens, UniProt P28324-2 1-405); conditions: protein: recombinant; tags: N-terminal GST; dsDNA, one strand shown
# T9 sequence: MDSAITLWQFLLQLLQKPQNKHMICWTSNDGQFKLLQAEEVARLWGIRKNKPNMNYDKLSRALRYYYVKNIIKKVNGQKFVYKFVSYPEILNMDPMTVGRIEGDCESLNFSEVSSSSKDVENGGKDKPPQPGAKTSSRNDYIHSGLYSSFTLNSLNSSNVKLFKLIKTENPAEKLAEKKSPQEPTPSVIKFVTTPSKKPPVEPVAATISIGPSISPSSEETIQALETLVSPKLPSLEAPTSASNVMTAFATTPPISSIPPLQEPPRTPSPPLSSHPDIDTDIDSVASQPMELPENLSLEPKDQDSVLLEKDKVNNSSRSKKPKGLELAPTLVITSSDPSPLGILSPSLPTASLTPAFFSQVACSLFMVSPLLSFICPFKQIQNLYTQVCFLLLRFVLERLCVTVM
# How it was run: as §1
# ETV2 = target: T10, ETV2 (Homo sapiens, UniProt O00321 1-342); conditions: protein: recombinant; tags: N-terminal GST; dsDNA, one strand shown
# T10 sequence: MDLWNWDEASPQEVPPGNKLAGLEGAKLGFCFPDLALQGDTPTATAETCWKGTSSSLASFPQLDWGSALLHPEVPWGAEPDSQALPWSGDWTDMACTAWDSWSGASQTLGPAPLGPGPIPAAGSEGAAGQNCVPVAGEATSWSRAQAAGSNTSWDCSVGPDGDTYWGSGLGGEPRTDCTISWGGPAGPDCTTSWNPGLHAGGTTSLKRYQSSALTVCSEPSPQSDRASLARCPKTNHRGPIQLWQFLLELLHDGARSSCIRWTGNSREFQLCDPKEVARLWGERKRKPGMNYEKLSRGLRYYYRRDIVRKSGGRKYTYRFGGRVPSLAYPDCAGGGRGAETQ
# How it was run: as §1
# ELF3 = target: T11, ELF3 (Homo sapiens, UniProt P78545 1-371); conditions: protein: recombinant; tags: N-terminal GST; dsDNA, one strand shown
# T11 sequence: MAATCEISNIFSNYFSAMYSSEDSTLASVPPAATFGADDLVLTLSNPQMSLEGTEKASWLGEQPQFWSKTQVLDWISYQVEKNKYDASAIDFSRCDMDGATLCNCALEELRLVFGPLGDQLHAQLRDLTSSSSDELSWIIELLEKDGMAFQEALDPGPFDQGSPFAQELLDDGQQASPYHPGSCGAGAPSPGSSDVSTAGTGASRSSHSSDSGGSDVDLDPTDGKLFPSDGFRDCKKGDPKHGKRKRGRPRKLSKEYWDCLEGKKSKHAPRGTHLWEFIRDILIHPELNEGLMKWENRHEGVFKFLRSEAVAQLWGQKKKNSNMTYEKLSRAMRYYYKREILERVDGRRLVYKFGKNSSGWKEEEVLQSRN
# How it was run: as §1
# ETV1 = ETV1 (Homo sapiens, UniProt P50549 1-477); conditions: protein: recombinant; tags: N-terminal GST; dsDNA, one strand shown
# How it was run: as §1
# Sequence of HSF1 (Q00613 whole entry): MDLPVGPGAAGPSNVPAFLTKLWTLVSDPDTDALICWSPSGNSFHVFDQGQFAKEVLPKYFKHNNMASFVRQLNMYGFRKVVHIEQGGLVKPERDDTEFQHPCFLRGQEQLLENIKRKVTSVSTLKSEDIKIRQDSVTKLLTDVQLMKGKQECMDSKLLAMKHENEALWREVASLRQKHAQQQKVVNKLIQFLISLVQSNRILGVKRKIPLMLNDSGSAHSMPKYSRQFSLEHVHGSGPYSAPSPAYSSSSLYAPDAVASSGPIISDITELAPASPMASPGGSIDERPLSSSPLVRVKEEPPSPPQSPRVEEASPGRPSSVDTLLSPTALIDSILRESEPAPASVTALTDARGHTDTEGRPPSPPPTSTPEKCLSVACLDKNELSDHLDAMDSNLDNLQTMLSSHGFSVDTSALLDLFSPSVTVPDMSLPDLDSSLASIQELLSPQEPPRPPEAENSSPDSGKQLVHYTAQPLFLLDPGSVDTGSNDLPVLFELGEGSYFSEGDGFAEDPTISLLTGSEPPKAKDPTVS
# Sequence of SPIB (Q01892 whole entry): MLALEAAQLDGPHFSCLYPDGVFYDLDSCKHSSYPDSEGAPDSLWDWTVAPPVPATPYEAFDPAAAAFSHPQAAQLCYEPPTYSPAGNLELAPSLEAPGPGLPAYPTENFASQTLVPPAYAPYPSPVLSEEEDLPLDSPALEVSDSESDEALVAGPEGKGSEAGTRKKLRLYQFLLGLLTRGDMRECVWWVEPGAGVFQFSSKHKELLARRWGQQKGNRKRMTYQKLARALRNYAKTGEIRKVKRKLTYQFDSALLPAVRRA
# Sequence of ETV5 (P41161 whole entry): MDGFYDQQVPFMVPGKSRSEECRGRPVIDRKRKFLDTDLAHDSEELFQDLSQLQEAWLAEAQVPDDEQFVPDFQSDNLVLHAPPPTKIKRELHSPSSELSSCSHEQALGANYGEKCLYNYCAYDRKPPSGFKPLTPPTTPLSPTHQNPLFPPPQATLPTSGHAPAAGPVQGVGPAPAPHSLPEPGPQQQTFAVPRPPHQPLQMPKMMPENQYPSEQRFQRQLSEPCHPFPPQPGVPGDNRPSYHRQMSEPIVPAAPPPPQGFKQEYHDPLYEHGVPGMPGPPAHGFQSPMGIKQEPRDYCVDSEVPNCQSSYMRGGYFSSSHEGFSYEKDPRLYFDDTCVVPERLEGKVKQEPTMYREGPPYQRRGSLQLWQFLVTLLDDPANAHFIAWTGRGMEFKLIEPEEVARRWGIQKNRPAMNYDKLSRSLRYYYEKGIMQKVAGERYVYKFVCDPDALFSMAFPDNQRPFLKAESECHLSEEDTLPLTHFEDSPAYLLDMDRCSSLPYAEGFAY
# Sequence of ETV1 (P50549 whole entry): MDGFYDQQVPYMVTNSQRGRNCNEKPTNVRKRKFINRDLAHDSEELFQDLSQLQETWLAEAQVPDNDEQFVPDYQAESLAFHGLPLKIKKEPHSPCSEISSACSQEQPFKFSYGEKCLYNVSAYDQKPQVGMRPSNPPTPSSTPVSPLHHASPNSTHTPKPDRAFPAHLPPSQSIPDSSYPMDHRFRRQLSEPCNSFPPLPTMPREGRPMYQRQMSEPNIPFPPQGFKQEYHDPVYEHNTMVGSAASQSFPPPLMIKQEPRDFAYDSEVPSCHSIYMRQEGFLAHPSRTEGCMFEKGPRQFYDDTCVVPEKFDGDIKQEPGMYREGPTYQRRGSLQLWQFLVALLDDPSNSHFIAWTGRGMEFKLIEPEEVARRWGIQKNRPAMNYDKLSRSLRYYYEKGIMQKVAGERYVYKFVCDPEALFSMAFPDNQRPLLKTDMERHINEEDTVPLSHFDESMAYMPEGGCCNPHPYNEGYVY
# Sequence of ELF1 (P32519 whole entry): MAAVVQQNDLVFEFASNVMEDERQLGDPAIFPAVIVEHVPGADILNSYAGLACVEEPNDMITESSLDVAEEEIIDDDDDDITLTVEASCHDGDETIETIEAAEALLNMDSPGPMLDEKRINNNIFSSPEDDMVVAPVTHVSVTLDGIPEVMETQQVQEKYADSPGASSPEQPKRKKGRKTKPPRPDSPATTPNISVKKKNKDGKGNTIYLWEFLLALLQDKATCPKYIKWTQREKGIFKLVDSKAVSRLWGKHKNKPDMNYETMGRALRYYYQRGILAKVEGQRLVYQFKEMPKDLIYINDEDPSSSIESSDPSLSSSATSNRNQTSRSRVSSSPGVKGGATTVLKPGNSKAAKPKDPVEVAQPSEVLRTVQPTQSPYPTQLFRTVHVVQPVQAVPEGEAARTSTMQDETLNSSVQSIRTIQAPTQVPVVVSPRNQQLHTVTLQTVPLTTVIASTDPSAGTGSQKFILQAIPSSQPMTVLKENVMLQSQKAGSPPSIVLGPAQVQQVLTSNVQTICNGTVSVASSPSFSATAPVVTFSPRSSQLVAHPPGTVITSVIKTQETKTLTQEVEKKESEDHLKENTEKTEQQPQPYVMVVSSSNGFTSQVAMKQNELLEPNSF
# Sequence of ELF4 (Q99607 whole entry): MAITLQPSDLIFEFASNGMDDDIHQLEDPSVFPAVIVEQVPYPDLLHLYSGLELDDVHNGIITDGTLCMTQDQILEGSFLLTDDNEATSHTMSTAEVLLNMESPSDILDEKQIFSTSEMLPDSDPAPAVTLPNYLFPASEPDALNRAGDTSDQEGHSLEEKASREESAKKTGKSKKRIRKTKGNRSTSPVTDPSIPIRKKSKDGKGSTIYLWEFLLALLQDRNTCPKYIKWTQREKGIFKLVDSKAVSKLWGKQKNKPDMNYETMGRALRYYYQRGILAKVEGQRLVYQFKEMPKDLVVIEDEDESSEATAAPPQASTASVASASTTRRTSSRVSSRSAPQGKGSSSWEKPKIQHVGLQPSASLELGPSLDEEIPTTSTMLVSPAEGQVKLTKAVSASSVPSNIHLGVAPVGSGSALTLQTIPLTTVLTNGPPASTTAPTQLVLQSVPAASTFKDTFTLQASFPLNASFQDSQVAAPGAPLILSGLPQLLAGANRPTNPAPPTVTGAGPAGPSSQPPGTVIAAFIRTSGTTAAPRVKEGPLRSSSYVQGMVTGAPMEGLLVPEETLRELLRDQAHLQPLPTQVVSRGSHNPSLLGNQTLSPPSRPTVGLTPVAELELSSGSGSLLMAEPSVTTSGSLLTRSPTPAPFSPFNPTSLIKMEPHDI
sequence,measurement,setting,value
GCAACT,binding signal,FLI1,"1.22 fold enrichment (6-mer frequency, TF over GST control)"
same,binding signal,ELK1,"1.19 fold enrichment (6-mer frequency, TF over GST control)"
same,binding signal,GABPA,"1.19 fold enrichment (6-mer frequency, TF over GST control)"
same,binding signal,ERG,"1.33 fold enrichment (6-mer frequency, TF over GST control)"
same,binding signal,ELF1,"1.29 fold enrichment (6-mer frequency, TF over GST control)"
same,binding signal,EHF,"1.2 fold enrichment (6-mer frequency, TF over GST control)"
same,binding signal,SPI1,"1.23 fold enrichment (6-mer frequency, TF over GST control)"
same,binding signal,SPIB,"1.22 fold enrichment (6-mer frequency, TF over GST control)"
same,binding signal,ELK3,"1.14 fold enrichment (6-mer frequency, TF over GST control)"
same,binding signal,FEV,"1.27 fold enrichment (6-mer frequency, TF over GST control)"
same,binding signal,ETV5,"1.2 fold enrichment (6-mer frequency, TF over GST control)"
same,binding signal,HSF1,"1.05 fold enrichment (6-mer frequency, TF over GST control)"
same,binding signal,SPIC,"1.3 fold enrichment (6-mer frequency, TF over GST control)"
same,binding signal,ELF4,"1.2 fold enrichment (6-mer frequency, TF over GST control)"
same,binding signal,ELK4,"1.2 fold enrichment (6-mer frequency, TF over GST control)"
same,binding signal,ETV2,"1.04 fold enrichment (6-mer frequency, TF over GST control)"
same,binding signal,ELF3,"1.12 fold enrichment (6-mer frequency, TF over GST control)"
same,binding signal,ETV1,"1.25 fold enrichment (6-mer frequency, TF over GST control)"
